# Measured values reported in the supplement of paper PMC8728848.
# Shown is part of a subset that was picked to be rich in the strongest signals.
# How the values were obtained:
# Assay in all cases: glycan array binding signal (z-score within array); higher = stronger binding
# Conditions in all cases: glycan notation: IUPAC condensed, linker removed
# [1] = target: Fuc(a1-2)Gal(b1-4)GlcNAc(b1-3)[Fuc(a1-3)[Gal(b1-4)]GlcNAc(b1-6)]Gal(b1-4)Glc
# How it was run: (§1)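 Glycan array binding is given as a within-array Z-score, which can be read as non-binding when negative. The arrays, 3228 of them, came from the Consortium for Functional Glycomics database and were retained only where the protein sequence was available. Z-scores were averaged across arrays of the same protein sequence at different concentrations or buffers and across linkers.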
# [2] = target: Fuc(a1-2)Gal(b1-4)[Fuc(a1-3)]GlcNAc(b1-2)[Fuc(a1-2)Gal(b1-4)[Fuc(a1-3)]GlcNAc(b1-4)]Man(a1-3)[Fuc(a1-2)Gal(b1-4)[Fuc(a1-3)]GlcNAc(b1-2)Man(a1-6)]Man(b1-4)GlcNAc(b1-4)GlcNAc
# How it was run: as §1
# [3] = target: Fuc(a1-2)[Gal(a1-3)]Gal(b1-4)GlcNAc(b1-3)[Fuc(a1-2)[Gal(a1-3)]Gal(b1-4)GlcNAc(b1-6)]GalNAc
# How it was run: as §1
# [4] = target: Fuc(a1-2)[Gal(a1-3)]Gal(b1-4)[Fuc(a1-3)]GlcNAc(b1-3)GalNAc
# How it was run: as §1
# [5] = target: Fuc(a1-2)[GalNAc(a1-3)]Gal(b1-3)GlcNAc(b1-6)GalNAc
# How it was run: as §1
# [6] = target: Fuc(a1-2)[GalNAc(a1-3)]Gal(b1-4)[Fuc(a1-3)]GlcNAc(b1-3)GalNAc
# How it was run: as §1
# [7] = target: Fuc(a1-3)[Gal(b1-4)]GlcNAc(b1-2)Man(a1-3)[Fuc(a1-3)[Gal(b1-4)]GlcNAc(b1-2)Man(a1-6)]Man(b1-4)GlcNAc(b1-4)[Fuc(a1-6)]GlcNAc
# How it was run: as §1
# [8] = target: Fuc(a1-3)[Gal(b1-4)]GlcNAc(b1-3)Gal(b1-4)[Fuc(a1-3)]GlcNAc
# How it was run: as §1
# [9] = target: Fuc(a1-3)[Gal(b1-4)]GlcNAc(b1-6)[Gal(b1-3)GlcNAc(b1-3)]Gal(b1-4)Glc
# How it was run: as §1
# [10] = target: Fuc(a1-3)[Gal3S(b1-4)]GlcNAc6S
# How it was run: as §1
# [11] = target: Fuc(a1-3)[GalNAc(b1-4)]GlcNAc6S
# How it was run: as §1
# [12] = target: Gal(a1-3)Gal(b1-3)GlcNAc(b1-2)Man(a1-3)[Gal(a1-3)Gal(b1-3)GlcNAc(b1-2)Man(a1-6)]Man(b1-4)GlcNAc(b1-4)GlcNAc
# How it was run: as §1
# [13] = target: Gal(a1-3)Gal(b1-3)[Fuc(a1-4)]GlcNAc(b1-2)Man(a1-3)[Gal(a1-3)Gal(b1-3)[Fuc(a1-4)]GlcNAc(b1-2)Man(a1-6)]Man(b1-4)GlcNAc(b1-4)GlcNAc
# How it was run: as §1
# Gal(a1-3)Gal(b1-4)GlcNAc = target: Gal(a1-3)Gal(b1-4)GlcNAc
# How it was run: as §1
# [14] = target: Gal(a1-4)Gal(b1-4)GlcNAc(b1-2)Man(a1-3)[Gal(a1-4)Gal(b1-4)GlcNAc(b1-2)Man(a1-6)]Man(b1-4)GlcNAc(b1-4)GlcNAc
# How it was run: as §1
# Gal(b1-3)Gal(b1-4)GlcNAc = target: Gal(b1-3)Gal(b1-4)GlcNAc
# How it was run: as §1
# Gal(b1-3)GalNAc = target: Gal(b1-3)GalNAc
# How it was run: as §1
# [15] = target: Gal(b1-3)GlcNAc(b1-3)Gal(b1-4)Glc
# How it was run: as §1
# [16] = target: Gal(b1-3)GlcNAc(b1-3)Gal(b1-4)GlcNAc
# How it was run: as §1
# [17] = target: Gal(b1-3)[Fuc(a1-4)]GlcNAc(b1-2)Man
# How it was run: as §1
# [18] = target: Gal(b1-3)[Fuc(a1-4)]GlcNAc(b1-3)Gal(b1-3)[Fuc(a1-4)]GlcNAc
# How it was run: as §1
# [19] = target: Gal(b1-3)[Fuc(a1-4)]GlcNAc(b1-6)GalNAc
# How it was run: as §1
# [20] = target: Gal(b1-4)GlcNAc(b1-2)[Gal(b1-4)GlcNAc(b1-4)]Man(a1-3)[Gal(b1-4)GlcNAc(b1-2)Man(a1-6)]Man(b1-4)GlcNAc(b1-4)GlcNAc
# How it was run: as §1
# [21] = target: Gal(b1-4)GlcNAc(b1-2)[Gal(b1-4)GlcNAc(b1-6)]Man(a1-6)[GlcNAc(b1-4)][Gal(b1-4)GlcNAc(b1-2)Man(a1-3)]Man(b1-4)GlcNAc(b1-4)GlcNAc
# How it was run: as §1
# [22] = target: Gal(b1-4)GlcNAc(b1-3)Gal(b1-4)Glc
# How it was run: as §1
# [23] = target: Gal(b1-4)GlcNAc(b1-6)[Gal(b1-3)]GalNAc
# How it was run: as §1
# Gal3S(b1-3)GlcNAc = target: Gal3S(b1-3)GlcNAc
# How it was run: as §1
# Gal6S(b1-4)GlcNAc6S = target: Gal6S(b1-4)GlcNAc6S
# How it was run: as §1
# [24] = target: GalNAc(b1-4)GlcNAc(b1-2)Man(a1-3)[GalNAc(b1-4)GlcNAc(b1-2)Man(a1-6)]Man(b1-4)GlcNAc(b1-4)GlcNAc
# How it was run: as §1
# GlcA(b1-3)Gal = target: GlcA(b1-3)Gal
# How it was run: as §1
# [25] = target: GlcNAc(a1-3)Gal(b1-4)GlcNAc
# How it was run: as §1
# [26] = target: GlcNAc(b1-3)Gal(b1-4)GlcNAc(b1-3)Gal(b1-4)GlcNAc(b1-2)Man(a1-3)[GlcNAc(b1-3)Gal(b1-4)GlcNAc(b1-3)Gal(b1-4)GlcNAc(b1-2)Man(a1-6)]Man(b1-4)GlcNAc(b1-4)GlcNAc
# How it was run: as §1
# [27] = target: GlcNAc(b1-3)Gal(b1-4)GlcNAc(b1-3)Gal(b1-4)GlcNAc(b1-3)Gal(b1-4)GlcNAc(b1-3)Gal(b1-4)GlcNAc(b1-2)Man(a1-3)[GlcNAc(b1-3)Gal(b1-4)GlcNAc(b1-3)Gal(b1-4)GlcNAc(b1-3)Gal(b1-4)GlcNAc(b1-3)Gal(b1-4)GlcNAc(b1-2)Man(a1-6)]Man(b1-4)GlcNAc(b1-4)GlcNAc
# How it was run: as §1
# [28] = target: GlcNAc(b1-3)Gal(b1-4)GlcNAc(b1-3)GalNAc
# How it was run: as §1
# [29] = target: GlcNAc(b1-6)Gal(b1-4)GlcNAc
# How it was run: as §1
# Man(a1-3)[Man(a1-6)]Man = target: Man(a1-3)[Man(a1-6)]Man
# How it was run: as §1
# [30] = target: Neu5Ac(a2-3)Gal(b1-3)GlcNAc(b1-2)Man
# How it was run: as §1
# [31] = target: Neu5Ac(a2-3)Gal(b1-3)[Fuc(a1-4)]GlcNAc(b1-3)Gal(b1-4)[Fuc(a1-3)]GlcNAc
# How it was run: as §1
# [32] = target: Neu5Ac(a2-3)Gal(b1-4)GlcNAc(b1-2)[Neu5Ac(a2-3)Gal(b1-4)GlcNAc(b1-4)]Man(a1-3)[GlcNAc(b1-4)][Neu5Ac(a2-3)Gal(b1-4)GlcNAc(b1-2)[Neu5Ac(a2-3)Gal(b1-4)GlcNAc(b1-6)]Man(a1-6)]Man(b1-4)GlcNAc(b1-4)GlcNAc
# How it was run: as §1
# [33] = target: Neu5Ac(a2-3)Gal(b1-4)GlcNAc(b1-2)[Neu5Ac(a2-3)Gal(b1-4)GlcNAc(b1-4)]Man(a1-3)[GlcNAc(b1-4)][Neu5Ac(a2-3)Gal(b1-4)GlcNAc(b1-4)Man(a1-6)]Man(b1-4)GlcNAc(b1-4)GlcNAc
# How it was run: as §1
# [34] = target: Neu5Ac(a2-6)Gal(b1-4)GlcNAc(b1-2)Man(a1-6)Man(b1-4)GlcNAc(b1-4)GlcNAc
# How it was run: as §1
# [35] = target: Neu5Ac(a2-6)Gal(b1-4)GlcNAc(b1-2)Man(a1-6)[Gal(b1-4)GlcNAc(b1-2)Man(a1-3)]Man(b1-4)GlcNAc(b1-4)GlcNAc
# How it was run: as §1
# [36] = target: Neu5Ac(a2-6)Gal(b1-4)GlcNAc(b1-3)GalNAc
# How it was run: as §1
# [37] = target: Neu5Ac(a2-8)Neu5Ac(a2-3)[GalNAc(b1-4)]Gal(b1-4)Glc
# How it was run: as §1
# [38] = target: Neu5Ac9Ac(a2-3)Gal(b1-3)GlcNAc
# How it was run: as §1
# [39] = target: Neu5Gc(a2-3)Gal(b1-3)[Fuc(a1-4)]GlcNAc
# How it was run: as §1
# [40] = target: Neu5Gc(a2-3)Gal(b1-4)[Fuc(a1-3)]GlcNAc
# How it was run: as §1
binder,measurement,setting,value
B936 (Bifidobacterium sp) (protein) MKNWKKAIALVASAAALVSVAACGPSNAGGSSDSGKKTVGFVAVGPEGGFRTANEKDIQKAFEDAGFDLTYSPTQNNDQQKQIQAFNKFVNDEVDAIILSSTEDSGWDDSLKKAAEAEIPVFTVDRNVDVKDAEAKKAIVAHIGPSNVWCGEQAAEFVNKNFPDGANGFILEGPAGLSVVKDRGTGWGNKVASNVKVLESQSANWSTDEAKTVTAGLLDKYKSDNPQFIFAQNDEMGLGAAQAVDAAGLKGKVKIITIDGTKNALQALVDGDLSYVIEYNPIFGKETAQAVKDYLDGKTVEKDIEIESKTFDAASAKEALDNNTRAY,glycan array binding signal (z-score),[1],-0.124
same,glycan array binding signal (z-score),[2],0.564
same,glycan array binding signal (z-score),[3],-0.277
same,glycan array binding signal (z-score),[4],-0.217
same,glycan array binding signal (z-score),[5],0.424
same,glycan array binding signal (z-score),[6],-0.006
same,glycan array binding signal (z-score),[7],0.198
same,glycan array binding signal (z-score),[8],-0.555
same,glycan array binding signal (z-score),[9],-0.786
same,glycan array binding signal (z-score),[10],0.399
same,glycan array binding signal (z-score),[11],-0.367
same,glycan array binding signal (z-score),[12],2.85
same,glycan array binding signal (z-score),[13],2.05
same,glycan array binding signal (z-score),Gal(a1-3)Gal(b1-4)GlcNAc,-0.375
same,glycan array binding signal (z-score),[14],2.19
same,glycan array binding signal (z-score),Gal(b1-3)Gal(b1-4)GlcNAc,11.1
same,glycan array binding signal (z-score),Gal(b1-3)GalNAc,4.57
same,glycan array binding signal (z-score),[15],1.71
same,glycan array binding signal (z-score),[16],4.33
same,glycan array binding signal (z-score),[17],1.8
same,glycan array binding signal (z-score),[18],-0.183
same,glycan array binding signal (z-score),[19],1.04
same,glycan array binding signal (z-score),[20],-0.689
same,glycan array binding signal (z-score),[21],-0.558
same,glycan array binding signal (z-score),[22],3.24
same,glycan array binding signal (z-score),[23],0.173
same,glycan array binding signal (z-score),Gal3S(b1-3)GlcNAc,0.121
same,glycan array binding signal (z-score),Gal6S(b1-4)GlcNAc6S,0.127
same,glycan array binding signal (z-score),[24],3.25
same,glycan array binding signal (z-score),GlcA(b1-3)Gal,-0.516
same,glycan array binding signal (z-score),[25],0.799
same,glycan array binding signal (z-score),[26],0.824
same,glycan array binding signal (z-score),[27],-0.371
same,glycan array binding signal (z-score),[28],-0.806
same,glycan array binding signal (z-score),[29],-0.106
same,glycan array binding signal (z-score),Man(a1-3)[Man(a1-6)]Man,-0.318
same,glycan array binding signal (z-score),[30],0.307
same,glycan array binding signal (z-score),[31],0.193
same,glycan array binding signal (z-score),[32],-0.471
same,glycan array binding signal (z-score),[33],0.275
same,glycan array binding signal (z-score),[34],0.197
same,glycan array binding signal (z-score),[35],-0.37
same,glycan array binding signal (z-score),[36],2.06
same,glycan array binding signal (z-score),[37],-0.488
same,glycan array binding signal (z-score),[38],-0.521
same,glycan array binding signal (z-score),[39],0.081
same,glycan array binding signal (z-score),[40],-0.593
